From article PMC5540273 (PLoS ONE, 2017)

Tests used:
Settings in all cases: concentration: 1 μM,replicates: in singlicate; n = 1
[1] = test system: PRKD3
[2] = test system: PRKG1
[3] = test system: PRKG2
[4] = test system: T1, PRKR
T1 construct: gene EIF2AK2

[5] = test system: PRKX
[6] = test system: PRP4
[7] = test system: T2, PYK2
T2 construct: gene PTK2B

[8] = test system: QSK
[9] = test system: RAF1
[10] = test system: RET
[11] = test system: RIOK1
[12] = test system: RIOK2
[13] = test system: RIOK3
[14] = test system: RIPK1
[15] = test system: RIPK2
[16] = test system: RIPK4
[17] = test system: RIPK5
[18] = test system: ROCK1
[19] = test system: ROCK2
[20] = test system: ROS1
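Note: KINOMEscan kinase panel screen.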

Compound	%Inh [1] [%]	%Inh [2] [%]	%Inh [3] [%]	%Inh [4] [%]	%Inh [5] [%]	%Inh [6] [%]	%Inh [7] [%]	%Inh [8] [%]	%Inh [9] [%]	%Inh [10] [%]	%Inh [11] [%]	%Inh [12] [%]	%Inh [13] [%]	%Inh [14] [%]	%Inh [15] [%]	%Inh [16] [%]	%Inh [17] [%]	%Inh [18] [%]	%Inh [19] [%]	%Inh [20] [%]
Cc1occc1-c1nc(N)c(OC[C@@H](N)Cc2c[nH]c3ccccc23)cc1-c1cc2c(C)n[nH]c2cn1 [GSK1660450]	100	78	96.2	0	79	0	0	90.4	0	23	87	16	59	0	10	4	0	93.7	82	4
NC(=O)c1cc(-c2ccccc2)cc2c(C3CCNCC3)c[nH]c12 [GSK301362]	29	5	0	0	36	2	37	13	3	7	79	20	64	0	7	19	0	40	19	23
O=C(NCCCN1CCOC1=O)c1cnc(NCc2cc(Cl)ccc2Cl)nc1NC1CCCC1	0	13	21	4	0	1	0	0	7	22	0	0	6	1	0	11	0	0	0	18
CCn1c(-c2nonc2N)nc2c(C#CC(C)(C)O)nc(OCCN)cc21.Cl.Cl [GSK902056]	37	39	97	0	91.6	8	9	23	0	23	0	8	0	0	0	0	4	18	0	2
C[C@@H]1CCN(C(=O)CC#N)C[C@@H]1N(C)c1ncnc2[nH]ccc12	14	14	0	0	0	0	–	0	0	–	0	0	37	0	0	0	0	–	46	6
C[C@H]1Oc2cc(cnc2N)-c2c(nn(C)c2C#N)CN(C)C(=O)c2ccc(F)cc21	8	0	10	0	7	0	99.6	0	0	22	0	0	0	12	0	0	89	0	0	98.5
Cc1cc(C(=O)Nc2ccc(Oc3ccc4nc(NC(=O)C5CC5)cn4n3)cc2)nn1-c1ccccc1	0	8	6	18	0	0	–	0	75	81	17	0	41	0	24	0	0	0	0	0
Cc1ccc2c(-c3ccncc3)c(-c3ccc(F)cc3)nn2c1.Cl [GW461484]	50	30	18	0	0	0	0	1	19	14	0	0	19	0	55	0	0	14	5	0
Cl.Cl.NC[C@H](CC1CCCCC1)NC(=O)c1cc(Br)c(-c2ccnc3[nH]ccc23)s1 [GSK1581427]	82	99.3	98.5	0	96.2	78	20	5	2	25	100	66	80	0	0	20	5	100	99.1	17
